Activity calls are given as the source filed them.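 The calls were made as follows: active = compound raises GLP1 secretion from the human gut endocrine cells, with no numeric limit stated; inactive = the rest.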
Assay: glucagon-like peptide 1 release enhancers, primary assay, NCI-H716 cell line, NPC library (AID 1117341); also: reference of the scale not given here
Conditions: NCI-H716 cells, at 10 µM, hits give high values

Row | Structure (SMILES) | GLP1 secretion stimulation
1 | CCOC(=O)C1=C(C)NC(C)=C(C(=O)OC)C1c1cccc(Cl)c1Cl (stereo not drawn) | 5.3% (inactive)
2 | O=C(NCCN1CCOCC1)c1ccc(Cl)cc1 | 0.4% (inactive)
3 | CCOc1cc(CC(=O)N[C@@H](CC(C)C)c2ccccc2N2CCCCC2)ccc1C(=O)O | 0.5% (inactive)
4 | COCCCC/C(=N\OCCN)c1ccc(C(F)(F)F)cc1 | -1.9% (inactive)
5 | COc1ccccc1N1CCN(CC(O)COc2cccc3ccccc23)CC1 (stereo not drawn) | 10% (inactive)
6 | CC(C)NCC(O)COc1ccc(CCOCC2CC2)cc1 (stereo not drawn) | 1.9% (inactive)
7 | COc1cc2nc(N3CCN(C(=O)C4CCCO4)CC3)nc(N)c2cc1OC (stereo not drawn) | 1.3% (inactive)
8 | c1cnc(N2CCN(Cc3ccc4c(c3)OCO4)CC2)nc1 | 10.3% (inactive)
9 | CCOC(=O)c1ncn2c1CN(C)C(=O)c1cc(F)ccc1-2 | 0.1% (inactive)
10 | CC(C)NCC(O)COc1ccc(COCCOC(C)C)cc1 (stereo not drawn) | -1.1% (inactive)
11 | CN1CCC(=C2c3ccccc3C=Cc3ccccc32)CC1 | 11.9% (inactive)
12 | Cc1ncc([N+](=O)[O-])n1CC(O)CCl (stereo not drawn) | -0.1% (inactive)
13 | CCc1oc2ccccc2c1C(=O)c1cc(Br)c(O)c(Br)c1 | 21.4% (active)
14 | O=C(CCNNC(=O)c1ccncc1)NCc1ccccc1 | 0.6% (inactive)
15 | Oc1ccc(C2CNCCc3c2cc(O)c(O)c3Cl)cc1 (stereo not drawn) | 1% (inactive)
16 | O=C1CC2(CCCC2)CC(=O)N1CCCCN1CCN(c2ncccn2)CC1 | 1.7% (inactive)
17 | Cc1cccc(C)c1OCC(C)N (stereo not drawn) | -4.1% (inactive)
18 | CN1CCC(=C2c3ccccc3CC(=O)c3sccc32)CC1 | 5.2% (inactive)
